Records with an inconclusive call do not appear. Values without a mark were called inactive. Calls of active or inactive are those of the source. The call rests on the fitted dose curve; in most records, active means well fitted inhibition curve with a large enough effect; inconclusive means small, poorly fitted or top-dose-only effect, or effect the other way; inactive means flat fitted curve, though single readings scatter.
These molecules were tested against Ubiquitin carboxyl-terminal hydrolase 2 (Homo sapiens) (UniProt O75604) (assay: Confirmation Assay for Inhibitors of Ubiquitin-specific Protease USP2a Using CHOP2 as the Reporter). Conditions: USP2 core, Ub-CHOP2 coupled reporter fluorescence; series mostly up to 38.3 µM; activity change, negative = inhibition: at the top concentration.
Sequence of Ubiquitin carboxyl-terminal hydrolase 2 (Homo sapiens) (O75604 whole entry, looked up): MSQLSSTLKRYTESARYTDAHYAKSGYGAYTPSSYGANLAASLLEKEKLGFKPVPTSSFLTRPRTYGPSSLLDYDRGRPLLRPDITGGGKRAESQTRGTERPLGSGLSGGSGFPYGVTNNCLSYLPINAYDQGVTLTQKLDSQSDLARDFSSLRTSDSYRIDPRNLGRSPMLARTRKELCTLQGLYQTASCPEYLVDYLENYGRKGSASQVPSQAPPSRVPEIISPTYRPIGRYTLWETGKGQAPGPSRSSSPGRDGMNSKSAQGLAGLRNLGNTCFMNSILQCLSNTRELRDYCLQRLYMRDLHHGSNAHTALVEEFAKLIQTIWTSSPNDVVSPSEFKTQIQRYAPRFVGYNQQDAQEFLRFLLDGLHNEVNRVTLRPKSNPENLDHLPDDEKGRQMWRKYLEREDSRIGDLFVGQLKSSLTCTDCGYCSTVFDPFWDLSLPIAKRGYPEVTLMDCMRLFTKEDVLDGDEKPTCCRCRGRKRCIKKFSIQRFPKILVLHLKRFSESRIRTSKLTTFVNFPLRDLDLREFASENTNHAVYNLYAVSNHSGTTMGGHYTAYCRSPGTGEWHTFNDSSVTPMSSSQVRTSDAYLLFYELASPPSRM
How it was run: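 USP2 core (10 nM final) was preincubated with compound for 30 min at RT in Tris-HCl pH 8.0, CaCl2, beta-mercaptoethanol, CHAPS. Ub-CHOP2 and reporter substrate (25 nM final each) were added, and fluorescence (Ex 485/Em 531 nm) was read after 60 min.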
Further: nearly all actives have a fitted effect of over 55% in size.
Potency means the concentration at half of the fitted maximal effect.
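Wherever activity change, negative = inhibition is given: plate controls were DMSO wells for no effect and full inhibition by NEM control for full effect.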

| SMILES | activity change, negative = inhibition | Potency |
| --- | --- | --- |
| CC(=O)Nc1ccc(NC(=O)C2CCCN(S(=O)(=O)c3ccc(Cl)cc3)C2)cc1 (configuration not stated) | 10.2% | – |
| CN1CCN(S(=O)(=O)c2ccc(N3CCN(S(=O)(=O)/C=C/c4ccccc4)CC3)nc2)CC1 | -0.101% | – |
| Cc1cc(C)c2c(N=CN(C)C)c(C(=O)N3CCN(c4ncccn4)CC3)sc2n1 | -1.59% | – |
| O=C(Nc1nnc(-c2cccs2)o1)c1cccc(Oc2ccccc2)c1 | -18.2% | – |
| Cc1ccc(C(=O)NCc2ccc3c(c2)OCO3)cc1N1CCCC1=O | -2.42% | – |
| Cc1ccccc1C(=O)Nc1ccc2nc3n(c(=O)c2c1)CCC3 | -1.25% | – |
| COCCCNC(=O)C1CCN(c2nc(C)cc(C)n2)CC1 | 1.61% | – |
| CCOc1ccccc1N1C(=O)CC(Nc2ccc(N3CCOCC3)cc2)C1=O (configuration not stated) | -2.19% | – |
| Cc1ccc(C)c(S(=O)(=O)c2c(N)n(/N=C/c3ccco3)c3nc4ccccc4nc23)c1 | 0.424% | – |
| CC(C)OCCCNC(=O)CN1C(=O)CC(C)(C)S(=O)(=O)c2ccccc21 | -6.12% | – |
| CN(C)CCOCCP(=O)(c1ccccc1)c1ccccc1 | 3.55% | – |
| FC(F)Sc1ccc(NC(=S)NC2CCCCC2)cc1 | 2.42% | – |
| Cc1ccc(S(=O)(=O)Nc2ccccc2C(=O)Nc2nc(-c3ccc(F)cc3)cs2)cc1 | – | 14.7 µM (active) |
| Cc1ccc(S(=O)(=O)Nc2ccc(N3CCOCC3)cc2)cc1 | -0.804% | – |
| C=CCn1c(O)c(C(CC)=NCCN2CCOCC2)c(=O)[nH]c1=O | 5.16% | – |
| CCC(CO)Oc1cc(NCc2cccc(C)c2)c2ncn(C(C)C)c2c1 (configuration not stated) | 6.16% | – |
| Cc1ccc(NS(=O)(=O)c2cccc(C(=O)OCC(=O)NCc3ccco3)c2)cc1 | -4.99% | – |
| COc1ccccc1N1C(=O)CC(N2CCc3ccccc32)C1=O (configuration not stated) | 0.0977% | – |
| Cc1ccc(C(=O)NCCNS(=O)(=O)c2ccccc2)cc1 | 3.38% | – |
| Cc1ccc(C(=O)N/C(=C/c2ccco2)C(=O)Nc2cccc(C(=O)O)c2)cc1 | -4.3% | – |
| Cc1ccc(CN2C(=O)N/C(=C\c3cccn3-c3cccc(C(=O)O)c3)C2=O)cc1 | 1.47% | – |
| COC(=O)CC1Oc2ccc(C)cc2NC1=O (configuration not stated) | 5.71% | – |

Source: PubChem BioAssay AID493168 (National Center for Advancing Translational Sciences (NCATS), 2011)
